Laboratory results: PubChem BioAssay (NCI)
About 83,000 compounds went through this panel and 20% of them were active in at least one assay; those are over-represented in the sample as a whole.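 Each cell line was grown in a 96-well plate and treated with one concentration of compound for 48 hours. Values below 10 were considered active.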 Values without a mark were called inactive. Activity calls are given as the source filed them.

These compounds were tested on IGROV1 ovarian (assay: NCI-60 one-dose screen, 48 h (100 = growth as untreated, 0 = no growth, -100 = all killed)). Conditions: 10 µM unless noted.
In the case of `CCCCCN1C=C/C(=C\C(=O)N(C)c2ccc(Oc3ccccc3)cc2)c2ccccc21`, the growth is reported as 58.1%. Work on `CNC(=O)c1cncc(Cn2nc(C)c(NC(=O)c3ccc(COc4ccc(C(F)(F)F)cc4C)cc3)c2C)c1` yielded a growth of 62.7%. Work on `Nc1c(C(=O)Nc2ccnc3ccccc23)sc2nc3c(cc12)CN(Cc1ccccc1)CC3` yielded a growth of 86.4%. With `CC1=C(C(=O)/C=C/c2ccc(N(C)C)cc2)C(c2ccccc2)NC(=S)N1` (configuration not stated) the growth was 98.9%. For `Nc1nc(Nc2ccccc2SSc2ccccc2Nc2nc(N)nc(-c3cccs3)n2)nc(-c2ccsc2)n1`, the growth was 58.9%. In the case of `COc1cc2c(cc1OC)C(=O)/C(=C/c1cc(C)c(O)c(C)c1)S2`, the growth is reported as 35.6%. `COc1cc2c(=O)n(CCCN(C)C)c3c4cc5c(cc4ccc3c2cc1OC)OCO5` gave a growth of 31.9%. `CCN(CC)CC[n+]1cc2cc(OC)c(OC)cc2c2ccc3cc4c(cc3c21)OCO4` was tested, and the growth was -44.1% (active). `O=C(Nc1ccc(NC(=O)c2cc(=O)[nH]c3ccccc23)cc1)Nc1cccc(Cl)c1` gave a growth of 69%. For `COc1ccc(/C=C2\Oc3cc(OCCCN4CCCCC4)ccc3C2=O)cc1OC`, the growth was 93.9%. `Cc1nc(N)nc(N[C@@H](C)c2nc3cccc(NCc4ccc(C(=O)NO)cc4)c3c(=O)n2-c2ccccc2)n1` was tested, and the growth was 69.5%. `Cc1ccc(/C=N/NC(=O)CSc2nc3ccccc3c(=O)n2Cc2ccc(S(N)(=O)=O)cc2)cc1` gave a growth of 96.2%. Work on `COc1cc(/C(C)=C(\c2ccc(Cl)cc2)c2ccc(OCCN3CCCC3)cc2)ccc1F` yielded a growth of 40.4%. In the case of `COc1cc2nc(-c3ccc(Cl)cc3)cc(OCCCN3CCOCC3)c2cc1OC`, the growth is reported as 35.6%. In the case of `COc1ccc(NC(N)=NCCCOc2ccc(F)cc2)cc1`, the growth is reported as 67.7%. Compound `COC(=O)CNC(=O)[C@]12CCC(C)(C)C[C@H]1C1=CC[C@@H]3[C@@]4(C)Cc5c([nH]c6ccccc56)C(C)(C)[C@@H]4CC[C@@]3(C)[C@]1(C)CC2` has a growth of 104%. `C[C@H]1[C@H](C)CC[C@]2(C(=O)Nc3ccc4ncccc4c3)CC[C@]3(C)C(=CC[C@@H]4[C@@]5(C)CCCNC(C)(C)[C@@H]5CC[C@]43C)[C@H]12` was tested, and the growth was -73.3% (active). `COc1cc(NC(C)CCCNC(=O)CCC(=O)NCCCNCCCCCCCCCCNCCCNC(=O)CCC(=O)NCCCC(C)Nc2cc(OC)cc3cccnc23)c2ncccc2c1` (configuration not stated) was tested, and the growth was 57.9% [8 µM]. `CCCCCN1C=C/C(=C\C(=O)n2ccc3ccccc32)c2ccccc21` gave a growth of 65.5%. With `Cc1cc2nc3c4ccc(Br)cc4n(CCN(C)C)c3nc2cc1C` the growth was 4.76% (active). `CC1(C)CC(=O)C2=C(C1)N(c1ccc(F)cc1F)C(N)=C(C#N)C2c1cc(Br)ccc1F` (configuration not stated) showed a growth of 94.3%. With `C[C@H]1[C@H](C)CC[C@]2(C(=O)NCC#CCN3CCN(C)CC3)CC[C@]3(C)C(=CC[C@@H]4[C@@]5(C)Cc6c([nH]c7ccccc67)C(C)(C)[C@@H]5CC[C@]43C)[C@H]12` the growth was 93.6%. For `COc1cc2nc(-c3ccc(C(F)(F)F)cc3)cc(OCCCN3CCOCC3)c2cc1OC`, the growth was 36.4%. `O=C1c2c(c3c4cccc(F)c4[nH]c3c3ccc4ccccc4c23)C(=O)N1O` gave a growth of 35.2%. Compound `O=C1OC(Cc2ccccc2)C1c1ccccc1` (configuration not stated) has a growth of 101%. In the case of `COc1cccc(/C=N/NC(=O)c2cnn3c2NC(c2ccccc2)C3)c1Oc1ccccc1` (configuration not stated), the growth is reported as 78.4%. In the case of `COc1ccc(NC(=O)c2cc(NCc3cc(O)ccc3O)ccc2O)cc1`, the growth is reported as 88.4%. With `COc1cc2nc(-c3ccc(Cl)cc3)cc(OCCCN3CCCC3)c2cc1OC` the growth was 34.5%. In the case of `COc1ccc(C/C(=C(\C)c2ccc(OCCN3CCCC3)cc2)c2ccc(OCCN3CCCC3)cc2)cc1`, the growth is reported as 64.1%. Work on `COc1cc(NC(C)CCCNC(=O)CCC(=O)NCCCNCCCCCCCCNCCCNC(=O)CCC(=O)NCCCC(C)Nc2cc(OC)cc3cccnc23)c2ncccc2c1` (configuration not stated) yielded a growth of 59.1%. In the case of `COc1ccc(Cc2cnc(NC(=O)c3ccc4c(c3)OCCO4)s2)cc1`, the growth is reported as 20.2%. Work on `CC(=O)N1c2ccccc2NC2=C(C(=O)NC2(C)C)C1c1ccco1` (configuration not stated) yielded a growth of 56.7%. Compound `O=S(=O)(NCCNc1nccc(-c2c(-c3cccc(F)c3)nc3sccn23)n1)c1ccc(Cl)cc1` has a growth of 15.8%. `CC(Sc1nc2sc3c(c2c(=O)n1-c1ccc(Cl)cc1)CCCC3)C(=O)Nc1nc(-c2ccc(Br)cc2)cs1` (configuration not stated) showed a growth of 96%. For `C[C@@H](Nc1ncnc2ccc(-c3cnc(N)nc3)cc12)c1ccc(F)cc1`, the growth was 28.7%. For `CC1(C)CC[C@]23CC[C@]4(C)[C@H](CC[C@@H]5[C@@]6(C)CCCNC(C)(C)[C@@H]6CC[C@]54C)[C@H]2[C@H]1OC3`, the growth was -58.7% (active). `COc1ccc(C(=O)c2nc3ccccc3n2CC(=O)c2ccc(Cl)cc2)cc1` gave a growth of 23.7%.
